A selection: hits, their analogues and other compounds. The true share with any hit is near 2.3%.
Tau fibril FP = blocks human tau fibril formation measured by polarization | Potency, µM (top dose mostly 57.7 µM), for the others: at the top dose activity, negative = inhibition, usual class: inhibitors | 280,000 tested, 0.39% active | P10636 | K18 P301L tau heparin fibrillization, Alexa594 FP, 6 h | AID 1468; further: potency means the concentration at half of the fitted maximal effect; nearly all actives have a fitted effect of over 55% in size
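FP of Alexa 594-tau after heparin (20 uM) induction. Substrate: human K18 P301L, 15 uM unlabeled, 0.24 uM labeled. Buffer 100 mM sodium acetate pH 7. 6 hr, 37 C.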
Coupling enz = coupling enzyme interference in Giardia aldolase counter-screen | coupling enzyme system counterscreen, AmpLite Red fluorescence | activity change, negative = inhibition, % at 58.2 µM, hits read low | 290,000 tested, 0.67% active | AID 2472; in the data active means activity change below about -30%
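Counterscreen of the coupled detection system alone, without aldolase: glyceraldehyde-3-phosphate coupling enzymes plus AmpLite Red readout. Compounds at 57.5 uM final, 10 min RT preincubation, 20 min RT reaction, fluorescence 525/598 nm.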
USP1 inh = blocks the human USP1/UAF1 deubiquitinase complex; O94782; recombinant USP1/UAF1, Ub-Rhodamine cleavage fluorescence; Potency, µM (doses to about 57.1 µM), for inactives: at the top dose activity change, negative = inhibition, hits mostly inhibitors; 390,000 tested, 0.23% active; AID 743255; further: potency means the concentration at half of the fitted maximal effect; nearly all actives have a fitted effect of over 60% in size
Target sequence (O94782 whole entry, looked up): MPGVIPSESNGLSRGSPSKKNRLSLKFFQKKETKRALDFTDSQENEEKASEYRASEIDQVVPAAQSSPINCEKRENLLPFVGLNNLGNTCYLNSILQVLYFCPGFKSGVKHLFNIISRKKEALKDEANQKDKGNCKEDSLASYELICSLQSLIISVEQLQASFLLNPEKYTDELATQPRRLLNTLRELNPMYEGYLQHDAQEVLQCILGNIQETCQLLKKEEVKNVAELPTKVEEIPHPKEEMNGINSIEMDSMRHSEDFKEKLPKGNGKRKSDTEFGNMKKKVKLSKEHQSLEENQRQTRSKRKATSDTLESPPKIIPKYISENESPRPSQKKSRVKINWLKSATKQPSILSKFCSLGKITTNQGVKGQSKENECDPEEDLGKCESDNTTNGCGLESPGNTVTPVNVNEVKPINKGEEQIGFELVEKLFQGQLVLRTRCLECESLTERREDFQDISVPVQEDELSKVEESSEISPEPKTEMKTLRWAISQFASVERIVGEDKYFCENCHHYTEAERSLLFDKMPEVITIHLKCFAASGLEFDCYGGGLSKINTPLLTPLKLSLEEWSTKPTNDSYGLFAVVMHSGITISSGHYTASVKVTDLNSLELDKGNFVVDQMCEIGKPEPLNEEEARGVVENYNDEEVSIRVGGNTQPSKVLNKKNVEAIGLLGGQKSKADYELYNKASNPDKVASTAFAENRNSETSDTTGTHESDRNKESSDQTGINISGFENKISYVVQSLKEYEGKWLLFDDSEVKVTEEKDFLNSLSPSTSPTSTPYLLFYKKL
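High-throughput fluorogenic screen: 1nM USP1/UAF1 complex, Ub-Rho substrate 150nM final, 50mM HEPES pH 7.8 with 0.5mM EDTA, 0.1 mg/ml BSA, 1mM TCEP and 0.01% Tween-20.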
Tau fluor counter = counter-screen for tau fibril formation inhibitors; Potency, µM (titrated, usually from 57.7 µM), inactives show top-dose activity change, negative = decrease; AID 1463; 280,000 tested, 0.93% active; tau K18 P301L Alexa594 fluorescence, heparin fibrillization; further: potency means the concentration at half of the fitted maximal effect; nearly all actives have a fitted effect of over 55% in size
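Human tau K18 P301L (15 uM unlabeled, 0.24 uM Alexa 594-labeled) in 100 mM sodium acetate pH 7 with 20 uM heparin, 6 hr at 37 C. ThT 30 uM added, 1 hr ambient; Alexa 594 FP and total fluorescence read at 555/632 nm.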
Tau ThT inhib = inhibitors of human tau fibril formation, thioflavin T binding; P10636; recombinant tau K18 P301L (four-repeat tau fragment), heparin-induced fibrillization, ThT fluorescence; Potency, µM (top dose mostly 57.4 µM), without a hit: at the top dose activity, negative = inhibition, actives largely listed as inhibitors; 270,000 tested, 2.1% active; further: potency means the concentration at half of the fitted maximal effect; nearly all actives have a fitted effect of over 55% in size
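Aggregation was driven by heparin (20 uM final) acting on recombinant tau […] bearing P301L in 100 mM sodium acetate pH 7; fibrils were detected with Thioflavin T.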
The depositor's hits bear a star; ! = not confirmed by another sample; [ ] = remark or other dose. Unless noted, the call rests on the fitted dose curve; in most records, active means well fitted curve in the direction sought with a large enough effect; inconclusive means small, poorly fitted or top-dose-only effect, or another doubt; inactive means no such curve, though single readings can be large; an effect the other way counts as inactive or inconclusive. On the % scale 0 is the no-effect control and ±100 the full control effect.

How did COc1ccc(-c2nc(C#N)c(NCCc3ccccc3)o2)cc1OC do in these assays?
Tau fibril FP: inconclusive; Coupling enz: -4.5; USP1 inh: -24.3%; Tau fluor counter: 15.8µM*[quencher]; Tau ThT inhib: inconclusive

Results for O=C1NCCCC2c3c(cc(Br)c(O)c3Br)OC12N1CCOCC1 (configuration not stated) ?
Tau fibril FP: inconclusive; Coupling enz: 2.5; USP1 inh: -12.3%; Tau fluor counter: -18.4%; Tau ThT inhib: inconclusive

How did O=C1C(N2CCOCC2)=C(n2nnc3ccccc32)C(=O)c2ccccc21 do in these assays?
Tau fibril FP: inconclusive; Coupling enz: -41.3*; USP1 inh: 14.1µM*; Tau fluor counter: inconclusive; Tau ThT inhib: 12.6µM*

Results for O=C1N=C(N2CCOCC2)S/C1=C/c1ccc(-c2ccc(F)cc2)o1 ?
Tau fibril FP: 5.1%; Coupling enz: -0.6; USP1 inh: -20.5%; Tau fluor counter: -15.2%; Tau ThT inhib: inconclusive

What do the screens show for `CC(=O)Nc1ccc(-c2csc(Nc3ccc(Cl)cn3)n2)cc1`?
Tau fibril FP: -2.6%; Coupling enz: -0.7; USP1 inh: -11.0%; Tau fluor counter: inconclusive; Tau ThT inhib: inconclusive

Results for O=c1c2c3c(sc2nc(NCCO)n1CCc1ccccc1)CCCCC3 ?
Tau fibril FP: inconclusive; Coupling enz: -3.6; USP1 inh: -11.1%; Tau fluor counter: 14.1µM*[quencher]; Tau ThT inhib: inconclusive

How did C=CCn1c(O)c(CN2CCN(Cc3ccccc3)CC2)c(C)c(C#N)c1=O do in these assays?
Tau fibril FP: inconclusive; Coupling enz: -42.1*; USP1 inh: -19.4%; Tau fluor counter: -23.4%; Tau ThT inhib: 15.8µM*

How did Cc1ccc(N=Nc2c(N)[nH]n3c(=O)cc(C)nc23)cc1 do in these assays?
Tau fibril FP: inconclusive; Coupling enz: -1.7; USP1 inh: -2.6%; Tau fluor counter: -19.5%; Tau ThT inhib: 3.98µM*

Results for CCOC(=O)c1c(-c2ccccc2)csc1NC(=O)c1cc(-c2cccc(Cl)c2)on1 ?
Tau fibril FP: -17.2%; USP1 inh: 14.3%; Tau fluor counter: -7.3%; Tau ThT inhib: -16.4%

What do the screens show for `N=C1/C(=C\c2ccc(SCc3ccccc3)o2)C(=O)N=C2SC(CC(=O)N3CCOCC3)=NN12`?
Tau fibril FP: 7.0%; Coupling enz: 10.5; USP1 inh: -1.4%; Tau fluor counter: -11.0%; Tau ThT inhib: 14.1µM*

How did CCCCn1c(SCC(=O)Nc2ccc(OC)cc2)nc2ccc(N3CCOCC3)cc2c1=O do in these assays?
Tau fibril FP: 11.9%; Coupling enz: -31.6*; USP1 inh: -10.2%; Tau fluor counter: -28.4%; Tau ThT inhib: inconclusive

What do the screens show for `O=[N+]([O-])c1ccc(O)c(C=Nc2cccc3ccccc23)c1`?
Coupling enz: -9.5; USP1 inh: -11.8%

What do the screens show for `O=C(O)c1ccc(N/N=C/c2cc3ccccc3nc2Cl)cc1`?
Coupling enz: 4.5; USP1 inh: inconclusive

What do the screens show for `Cc1ccccc1-n1nc(CO)c(C(=O)NCCc2ccccc2)n1`?
Tau fibril FP: 1.6%; USP1 inh: -26.5%; Tau fluor counter: -7.0%; Tau ThT inhib: -5.7%

How did CC(=O)Nc1ccc(Nc2nc(-c3cc4ccccc4oc3=O)cs2)cc1 do in these assays?
Coupling enz: -3.8; USP1 inh: inconclusive

What do the screens show for `COc1ccc2c3c(cccc13)N(C)N=C2C`?
Tau fibril FP: inconclusive; Coupling enz: -4.6; USP1 inh: -25.6%; Tau fluor counter: inconclusive; Tau ThT inhib: 7.08µM*

Results for Cc1ccc2nc(-c3ccc(NC(=S)NC(=O)C(C)C)cc3)sc2c1 ?
Tau fibril FP: -6.2%; Coupling enz: -0.4; USP1 inh: -17.0%; Tau fluor counter: -22.2%; Tau ThT inhib: inconclusive

Results for CC(=O)NC1=C(Nc2ccc(N(C)C)cc2)C(=O)c2ccccc2C1=O ?
Coupling enz: -28.9; USP1 inh: inconclusive

Results for CCOc1ccc(C(=O)c2cccs2)cc1 ?
Tau fibril FP: -4.4%; Coupling enz: 2.1; USP1 inh: 8.8%; Tau fluor counter: -5.2%; Tau ThT inhib: -5.0%

Results for Cc1cc2nc3c(=O)[nH]c(=O)nc-3n(CC(O)C(O)C(O)CO)c2cc1C (configuration not stated) ?
Tau fibril FP: 1.7%; Coupling enz: -33.4*!; Tau fluor counter: -1.4%; Tau ThT inhib: inconclusive

How did CCOc1ccc(NC(=O)C(=O)NCCc2csc(-c3ccc(F)cc3)n2)cc1 do in these assays?
Tau fibril FP: -7.9%; USP1 inh: -27.7%; Tau fluor counter: 10.8%; Tau ThT inhib: -4.1%

Results for CC(=O)Nc1ccc(N=NN2CCOCC2)cc1 ?
Tau fibril FP: -11.3%; Coupling enz: -2.0; USP1 inh: -19.3%; Tau fluor counter: -27.3%; Tau ThT inhib: 10µM*

What do the screens show for `COC(=O)C1=C(C)NC(=O)/C1=C\c1cc(C)n(-c2cccc(C)c2)c1C`?
Tau fibril FP: 3.2%; Coupling enz: -11.2; USP1 inh: -14.6%; Tau fluor counter: inconclusive; Tau ThT inhib: 25.1µM*

What do the screens show for `Cc1ccc(C(=O)NN=C2CCCC2)cc1C`?
USP1 inh: -17.2%

What do the screens show for `Cc1cc(C)n(/N=C\c2c(O)ccc3ccccc23)c(=O)c1C(N)=O`?
Tau fibril FP: -12.4%; Coupling enz: -32.4*; USP1 inh: -12.4%; Tau fluor counter: -11.0%; Tau ThT inhib: -17.5%

How did COc1ccc(N/C=C2\CCc3ccccc3C2=O)cc1 do in these assays?
Tau fibril FP: -14.7%; Coupling enz: -39.2*; USP1 inh: inconclusive; Tau fluor counter: 28.2µM*[quencher]; Tau ThT inhib: 0.891µM*

Results for CN1CCN(C(=S)C(=O)Nc2ccc(Br)cc2)CC1 ?
Tau fibril FP: inconclusive; Coupling enz: -36.6*; USP1 inh: -7.0%; Tau fluor counter: -20.4%; Tau ThT inhib: inconclusive

Results for Cc1cc(-c2ccccc2)nc(N/N=C/c2ccc(O)cc2O)n1 ?
Coupling enz: -3.3; USP1 inh: -26.4%

How did CC(C)(C)c1ccc(S(=O)(=O)NCc2nc3cccnc3n2Cc2ccccc2Cl)cc1 do in these assays?
Tau fibril FP: -2.4%; USP1 inh: -10.1%; Tau fluor counter: -22.3%; Tau ThT inhib: -13.4%

Results for Nc1nc(-c2ccccc2)c(-c2ccccc2)n1N ?
Coupling enz: -0.8; USP1 inh: -25.6%

Source: PubChem
